This passage reports inhibition results from PubChem BioAssay AID440 (NMMLSC, 2006).

About 180 (0.75%) of roughly 24,000 compounds were called active. The sample as a whole holds a higher share of actives than the screen did. Unmarked numbers belong to inactive results. Cut-off read from the data, not from the text of the source: active = inhibition above about 30%; inconclusive = no clear call, values can overlap the other calls; inactive = below that.

The target of the assay is fMet-Leu-Phe receptor (Homo sapiens) (UniProt P21462). As to the kind of experiment: small molecules displacing FPR fluorescent ligand – cell-based, FPRL1 counter-screen, flow cytometry, primary screen (AID 440).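 Note: 0% = buffer wells and 100% = receptor blocker peptide wells.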 The note with it: FPR-expressing cells, fluorescent ligand binding, hits give high values, concentration not given here.
Chain of fMet-Leu-Phe receptor (Homo sapiens) (P21462 whole entry, looked up): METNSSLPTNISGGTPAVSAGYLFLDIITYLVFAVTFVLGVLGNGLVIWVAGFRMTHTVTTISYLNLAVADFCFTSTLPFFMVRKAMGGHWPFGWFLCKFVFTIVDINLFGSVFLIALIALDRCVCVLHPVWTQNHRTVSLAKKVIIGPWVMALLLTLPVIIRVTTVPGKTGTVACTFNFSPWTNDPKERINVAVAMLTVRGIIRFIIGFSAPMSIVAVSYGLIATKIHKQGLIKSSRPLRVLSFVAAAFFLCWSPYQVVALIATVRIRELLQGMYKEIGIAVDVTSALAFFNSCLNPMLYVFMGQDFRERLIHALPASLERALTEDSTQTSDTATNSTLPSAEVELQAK
By inhibition is commonly meant the relative decrease from the control value, in per cent. Turning to `O=C(CN1CCN(c2ncc(C(F)(F)F)cc2Cl)CC1)Nc1ccc2c(c1)OCO2`, the inhibition was -4.3%.
Then `Cc1c2cnn(-c3ccccc3)c(=O)c2c(C)n1CCCC(=O)N1CCN(C)CC1`, with 1.2%; and `CSc1ccc(NC(=O)N2CC(C)OC(C)C2)cc1` (stereo not given), with -6.4%; and `COc1ccc(/C(O)=C2\C(=O)C(=O)N(Cc3ccco3)C2c2ccc(OC)cc2OC)cc1` (stereo not given), with 38% (active).
Then `Fc1ccc2nc(Nc3nc4c(s3)CCCC4)sc2c1`, with -14.3%; and `CCOC(=O)C1CCN(C(=O)CSc2cc(=O)n(C)c3ccccc23)CC1`, with -1.5%; and `CCCOc1ccc(/C(O)=C2/C(=O)C(=O)N(CCN(C)C)C2c2ccc(OC)c(OC)c2)cc1` (stereo not given), with -5%.
Then `O=c1c(-c2ccccc2)coc2c(CN3CCOCC3)c(O)ccc12`, with -5.5%.
For the compound `COCCCN1C(=O)C(=O)/C(=C(/O)c2ccc3c(c2)CC(C)O3)C1c1cccnc1` (stereo not given), the inhibition is 33.5% (active).
Take `COc1cccc(Oc2ccc(N)cc2)c1`: the inhibition is -7.2%.
Then `OCc1n[nH]c(CO)n1`, with 1.3%; and `CC1=C(C)CC2C(=O)N(c3cccc4ccccc34)C(=O)C2C1` (stereo not given), with -2.3%.
In the case of `Cc1cc(C)c(C#N)c(SCS(=O)c2ccc(C(C)(C)C)cc2)n1` (stereo not given) it was -4.1%; in that of `CC(C)COC(=O)C1C2C=CC3(CN(C(C)c4ccc(Br)cc4)C(=O)C13)O2` (stereo not given), -6.6%.
`COC(=O)Nc1ccc(S(=O)(=O)N(C)CC(F)(F)C(F)F)cc1`: the inhibition was 1%.
As to `CC1(C)C(=O)Nc2ccccc2N1C(=O)COC(=O)Cn1cnc2ccccc2c1=O`, the inhibition was -1.5%.
Then `CCOc1ccccc1C(=O)NCCCn1ccnc1`, with -3.4%.
For the compound `N#CCCN1CCN(S(=O)(=O)c2ccc(S(=O)(=O)NC3CC3)cc2)CC1`, the inhibition was -1.2%.
For `CCOc1ccc(N(CC(=O)NCc2ccc(OC)cc2)S(=O)(=O)c2c(C)noc2C)cc1`, the inhibition is -3.8%.
`O=C(C1=C(O)C(=O)N(Cc2ccccc2)C1c1cccnc1)c1ccco1` (stereo not given): the inhibition was 36% (active).
Then `Cc1cnc(C(=O)OCC(=O)Nc2ccc(Cl)cc2Cl)cn1`, with -2.2%.
In the case of `O=C1CC(c2ccccc2)CC(O)=C1C=NCCN1CCOCC1` (stereo not given), the inhibition was 9.7%.
Then `CCN1CCN(Cc2c(O)ccc3c(=O)c(-c4ccc(OC)c(OC)c4)c(C(F)(F)F)oc23)CC1`, with -8.1%; and `Cc1cc(C(=O)O)c(S(C)(=O)=O)s1`, with -3.8%.
For `CC1Cc2cc(/C(O)=C3\C(=O)C(=O)N(CCN4CCOCC4)C3c3ccccc3F)ccc2O1` (stereo not given), the inhibition is 18.6%.
Then `Cc1ccc(C)c(N(CC(=O)NCc2ccco2)C(=O)CCC(=O)Nc2ccccn2)c1`, with 19%; and `O=C(Nc1ccccc1C(=O)N1CCOCC1)C1CCC(=O)N1C1CCCC1` (stereo not given), with -0.6%; and `Cc1nn(C)c(C)c1S(=O)(=O)N1CCc2ccccc21`, with 8.9%.
Turning to `O=C(Cn1nnc(-c2ccc(CN3CCOCC3)cc2)n1)NC1CCCCC1`, the inhibition was 5.2%.
For the compound `COc1cc(C2C(C(=O)c3sc(C)nc3C)=C(O)C(=O)N2CCN(C)C)cc(OC)c1OC` (stereo not given), the inhibition was 3.4%.
For `CCOC(=O)c1ccn(-c2nc(-c3ccco3)cc(C(F)(F)F)n2)n1`, the inhibition is 5.4%.
In the case of `CCOC(=O)c1cc2cc(-c3c(C(=O)OCC)oc4cc(O)cc(O)c4c3=O)ccc2o1` it was -2.3%; in that of `CCCOc1ccc(C2C(C(=O)c3ccc(C)o3)=C(O)C(=O)N2CCCn2ccnc2)cc1` (stereo not given), 52.8% (active); in that of `CCOc1cccc(/C(O)=C2/C(=O)C(=O)N(CCOC)C2c2ccncc2)c1` (stereo not given), 4.6%.
In the case of `COCc1cc(C)nc(SCC(=O)Nc2cccc(C)c2)c1C#N` it was -8.6%; in that of `COc1cccc(N2C(=O)CC(N3CCN(S(=O)(=O)c4ccccc4)CC3)C2=O)c1` (stereo not given), -0.8%.
In the case of `CCN(CC)CCNC(=O)Cn1cnc2sc(C)c(S(=O)(=O)N3CCOCC3)c2c1=O` it was -9.4%; in that of `Cc1cc(N2C(=O)C(=O)/C(=C(/O)c3ccccc3)C2c2cccc(Br)c2)no1` (stereo not given), -1.3%; in that of `C=CCn1c(SCC(=O)NC23CC4CC(CC(C4)C2)C3)nc(O)cc1=O`, 3.3%.
Regarding `COc1ccc(CN2C(=O)CN=C2Nc2ccc(C)cc2C)cc1`, the inhibition was 6.5%.
Then `Cc1cc(N2C(=O)C(=O)/C(=C(/O)c3ccc(Cl)cc3)C2c2cccc(Br)c2)no1` (stereo not given), with 3.2%; and `O=C(Nc1cccnc1)c1noc2c1CCCCC2`, with -1.9%.
In the case of `CC(=O)Nc1cc(C(=O)O)ccc1S(=O)(=O)c1ccc(Cl)cc1` it was -2.3%; in that of `O=C(CN1CCN(S(=O)(=O)c2ccc(F)cc2)CC1)Nc1ccccc1F`, 5.7%; in that of `CCOC(=O)c1[nH]c2c(c1C)C(=O)CC(c1ccc(N(C)C)cc1)C2` (stereo not given), 9%.
Regarding `CC1=C(C(=O)OCc2ccccc2)C(c2ccco2)n2ncnc2N1` (stereo not given), the inhibition was -4.9%.
In the case of `O=C(CCN1C(=O)c2ccccc2C1=O)NCCN1CCOCC1`, the inhibition is -4.5%.
For `COc1ccccc1C(=O)N1CCN=C1SCc1cccnc1`, the inhibition is 0.1%.
In the case of `Clc1ccc(Cc2nn3c(-c4ccncc4)nnc3s2)cc1` it was 46.7% (active).
In the case of `CCC(=O)N1CCN=C1SCc1ccc(F)cc1` it was 0%.
In the case of `CCOC(=O)N1CCC(NC(=O)Cn2cc3c(n2)CCCCC3)CC1` it was 0%.
`C=CCN(CC=C)C(=O)CN1C(=O)c2ccccc2C1=O`: the inhibition is 13.3%.
On to `Cc1cc(Cl)c(S(=O)(=O)Nc2ccc3c(c2)OCCO3)cc1OCC(N)=O`, for which the inhibition was -7.6%.
Consider `CCOC(=O)c1sc(=S)n2c1[nH]c(=O)c1ccc(C(=O)OC)cc12`, for which the inhibition was 35.8% (active).
Then `Cc1ccc2nc(NC(=O)C3CCN(S(=O)(=O)c4ccc5c(c4)oc(=O)n5C)CC3)sc2c1`, with -18.8%; and `CCOc1ccc2c(=O)c(-c3ccc4c(c3)OCCCO4)c(C)oc2c1`, with -4.1%.
In the case of `CCN(Cc1ccccc1)C(=O)CSc1nc(C)cc2c1C(=O)OC2` it was 2%; in that of `O=C(Nc1ccc(Cl)cn1)Nc1cccs1`, -2.2%; in that of `O=C(Nc1ccn(Cc2ccc(F)cc2)n1)c1ccncc1`, -7.7%.
Then `O=C(OCc1ccccc1F)c1ccc2c(c1)OCCO2`, with 3.6%; and `COc1ccc(C(=O)NC(=O)CSc2nnc(-c3ccco3)n2-c2ccccc2)cc1`, with -1.4%.
Turning to `Cc1nc(C)c(C(=O)Nc2ccc(C)c(F)c2)o1`, the inhibition was -4.6%.
As for `O=C(Nc1c2c(nn1-c1ccc(F)cc1)CS(=O)C2)C12CC3CC(CC(C3)C1)C2` (stereo not given), the inhibition is -5.4%.
Consider `S=C1SCN(CCN2CCOCC2)CN1Cc1ccccc1`, for which the inhibition is -1.1%.
Then `Cc1cc(=O)n(C)c(=O)n1CCCNc1ccccc1`, with -1.3%; and `Cc1ccc(C2CC(=O)NC(SCC(=O)OCc3ccccc3)=C2C#N)o1` (stereo not given), with 0.1%.
In the case of `CCOc1ccc(CCNC(=O)C2CCN(c3ccc(N4CCOCC4)nn3)CC2)cc1OCC` it was -8.8%; in that of `O=C(Nc1ccccc1C(F)(F)F)c1cc(-c2ccc(O)cc2)on1`, -2.3%; in that of `O=C(NCCc1ccc(Cl)cc1)C1CC(=O)N(C2CCCCC2)C1` (stereo not given), -0.9%.
On to `Cn1cccc1C1(C(F)(F)F)NCCNC1=O` (stereo not given), for which the inhibition was 1.7%.
Then `CCOC(=O)c1sc(=S)n(-c2cccc(OC)c2)c1N`, with 11%; and `Cc1cc(C)cc(N(CC(=O)NCC2CCCO2)S(=O)(=O)c2c(C)noc2C)c1` (stereo not given), with 3.2%.
As to `COc1cc(C2C(C(=O)Nc3ccc(F)cc3)=C(C)Nc3nc(CCCO)nn32)cc(OC)c1OC` (stereo not given), the inhibition is -4.8%.
On to `COc1ccc(C2CC(c3ccc(Cl)cc3Cl)Nc3nc(N)nn32)cc1OC` (stereo not given), for which the inhibition is 6.7%.
Then `COc1cc2c(cc1NC(=O)CN1CCN(S(=O)(=O)c3ccc(F)cc3)CC1)oc1ccccc12`, with 2.8%; and `Cc1ccnc(N2C(=O)c3ccccc3C2Nc2ccc3c(c2)OCCO3)c1` (stereo not given), with -0.2%; and `COc1ccccc1Cn1c(=S)[nH]c2cc(C(=O)N3CCN(C)CC3)ccc2c1=O`, with -4%.
With `CCCC(=O)C1=C(N(C)c2ccccc2)CC(C)(C)C(C(=O)OC)C1=O` (stereo not given), the inhibition is 1.9%.
Then `CCOC(=O)C1(C(F)(F)F)N=C(N(C)C)OC(N(C)C)=N1`, with -1.4%; and `COc1c(F)c(F)c(C(=O)O)c(Nc2ccccc2C)c1F`, with -4.8%; and `O=C1c2ccccc2C(O)N1Cc1ccccc1` (stereo not given), with -3.5%.
Turning to `C/C(CC(O)(/C=N/O)c1ccccc1)=N\O` (stereo not given), the inhibition was 7.2%.
Then `COc1ccccc1C1/C(=C(/O)c2ccc(C)cc2)C(=O)C(=O)N1Cc1ccco1` (stereo not given), with 4.3%; and `N#CCCN1CCN(S(=O)(=O)c2ccc(S(=O)(=O)N3CCCC3)cc2)CC1`, with -3.3%; and `CN1CCCC(OC(=O)COc2ccc(Br)cc2)C1` (stereo not given), with -3%.
Then `Nc1nonc1-c1noc(-c2ccc(Br)o2)n1`, with -6.7%; and `CCCOc1ccc(C2c3c(oc4cc(C)c(C)cc4c3=O)C(=O)N2CCCN2CCOCC2)cc1` (stereo not given), with 5.8%.
In the case of `O=C(COC(=O)c1ccccc1C(=O)c1ccccc1)c1ccco1` it was -1%.
Regarding `O=C(NCc1ccco1)C1CCCN(S(=O)(=O)c2cccc3nonc23)C1` (stereo not given), the inhibition is -5.3%.
Then `O=C(C1=C(O)C(=O)N(c2ncccn2)C1c1cccs1)c1ccco1` (stereo not given), with -4.1%.
In the case of `COC(=O)CNS(=O)(=O)c1ccc(Cc2ccc(S(=O)(=O)NCC(=O)OC)cc2)cc1` it was -3.3%; in that of `CCOc1ccc(/C(O)=C2/C(=O)C(=O)N(Cc3cccnc3)C2c2ccc(N(C)C)cc2)c(C)c1` (stereo not given), 27.7%; in that of `c1ccc(COc2nsnc2N2CCOCC2)cc1`, -1.9%.
Then `O=C(CN1C(=O)C2C3C=CC(C3)C2C1=O)NCC1COc2ccccc2O1` (stereo not given), with -0.7%; and `O=C(CCSCCc1ccccn1)Nc1nccs1`, with 2.6%.
